Reference: PubChem BioAssay (EPA / NIEHS)
Calls of active or inactive are those of the source. The calls were made as follows: active = hit-call score of the fitted dose curve at least 0.9, where 1 is the maximum; inactive = score below 0.9.

What was measured:
[1] = ATG_GLI_CIS: Attagene CIS-FACTORIAL HepG2 Assay for human Zinc Finger Protein GLI1 (AID 2282945); details: HepG2, Attagene cis-factorial reporter mRNA, GLI element; actives raise or lower the signal
Outline: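 HepG2 cells transiently transfected with cis-promoter multiplexed reporter units report endogenous transcription factor activity. After 24 h chemical exposure, reporter mRNA was quantified by RT-PCR, 6-FAM labelling, HpaI digestion and capillary electrophoresis, with bidirectional fitting against DMSO.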

[2] = molecular target: Bile acid receptor (Homo sapiens) (UniProt Q96RI1); assay: ATG_IR1_CIS: Attagene CIS-FACTORIAL HepG2 Assay for human Nuclear Receptor Subfamily 1 Group H Member 4 (NR1H4), IR1 submotif (AID 2282946); details: IR1 reporter transcription, actives raise or lower the signal
Chain of Bile acid receptor (Homo sapiens) (Q96RI1 whole entry, looked up): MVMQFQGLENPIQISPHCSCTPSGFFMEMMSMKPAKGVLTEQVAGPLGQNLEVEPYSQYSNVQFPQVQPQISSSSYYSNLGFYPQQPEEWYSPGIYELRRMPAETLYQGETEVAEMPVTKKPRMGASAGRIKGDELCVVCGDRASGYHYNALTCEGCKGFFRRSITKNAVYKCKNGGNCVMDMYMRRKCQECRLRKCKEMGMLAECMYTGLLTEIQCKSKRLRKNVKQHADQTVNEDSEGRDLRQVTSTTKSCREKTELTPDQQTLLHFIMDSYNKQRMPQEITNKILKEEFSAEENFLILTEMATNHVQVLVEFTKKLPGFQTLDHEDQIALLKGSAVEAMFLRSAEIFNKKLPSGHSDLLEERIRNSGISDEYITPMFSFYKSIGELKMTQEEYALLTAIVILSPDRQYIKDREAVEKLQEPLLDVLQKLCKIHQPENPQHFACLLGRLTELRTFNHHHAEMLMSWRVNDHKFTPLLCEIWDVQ
Outline: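 Readout: reporter transcript levels by RT-PCR with fluorescent capillary electrophoresis, from HepG2 cells transiently transfected with multiplexed cis-regulated reporters and dosed 24 h. Gain- or loss-of-signal fitted versus DMSO negative control.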

[3] = ATG_GRE_CIS: Attagene CIS-FACTORIAL HepG2 Assay for human Glucocorticoid Response Elements (GRE) (AID 2282947); details: HepG2 GRE cis-reporter, Attagene multiplex mRNA; actives raise or lower the signal
Outline: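 Cells (HepG2) bearing transfected cis-promoter reporter transcription units were treated with chemical for 24 hours. Reporter mRNA was measured via RT-PCR with capillary electrophoresis, and activity was fitted in both directions relative to DMSO.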

[4] = ATG_ISRE_CIS: Attagene CIS-FACTORIAL HepG2 Assay for human Interferon Regulatory Factor 1 (IRF1) binding to an Interferon-Stimulated Response Element (ISRE) (AID 2282948); details: HepG2 ISRE cis-reporter (Attagene), mRNA transcription readout; actives raise or lower the signal
Outline: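 Uses HepG2 liver cells transfected with cis-regulated reporters and measures mRNA 24 h post-dosing through RT-PCR, primer-extension labelling and capillary electrophoresis, with DMSO as negative control.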

[5] = ATG_M_32_CIS: Attagene CIS-FACTORIAL HepG2 Assay for M32 Transcription Factor (Internal Marker) (AID 2282949); details: HepG2 Attagene cis-factorial M32 reporter, mRNA; actives raise or lower the signal;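 also: background control marker of the multiplexed CIS panel rather than a real target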
Outline: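 HepG2 human liver cells transiently transfected with cis-promoter-driven multiple reporter transcription units, dosed 24 h. Reporter mRNA quantified by RT-PCR, FAM-labelled primer extension, HpaI digest and capillary electrophoresis; bidirectional fit versus DMSO baseline.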

[6] = ATG_M_06_CIS: Attagene CIS-FACTORIAL HepG2 Assay for M06 Transcription Factor (Internal Marker) (AID 2282950); details: HepG2 Attagene CIS-FACTORIAL M06 internal marker reporter; actives raise or lower the signal
Outline: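 Fluorescence-labelled RT-PCR products from cis-promoter reporter units, cut with HpaI and resolved by capillary electrophoresis, give the signal. Cells are human HepG2, dosed for 24 h. Serves as background control, fitted relative to DMSO.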

[7] = molecular target: Hypoxia-inducible factor 1-alpha (Homo sapiens) (UniProt Q16665); assay: ATG_HIF1a_CIS: Attagene CIS-FACTORIAL HepG2 Assay for human Hypoxia Inducible Factor 1 (HIF1A) (AID 2282951); details: HepG2 Attagene cis-factorial HIF1a reporter transcription; actives raise or lower the signal
Chain of Hypoxia-inducible factor 1-alpha (Homo sapiens) (Q16665 whole entry, looked up): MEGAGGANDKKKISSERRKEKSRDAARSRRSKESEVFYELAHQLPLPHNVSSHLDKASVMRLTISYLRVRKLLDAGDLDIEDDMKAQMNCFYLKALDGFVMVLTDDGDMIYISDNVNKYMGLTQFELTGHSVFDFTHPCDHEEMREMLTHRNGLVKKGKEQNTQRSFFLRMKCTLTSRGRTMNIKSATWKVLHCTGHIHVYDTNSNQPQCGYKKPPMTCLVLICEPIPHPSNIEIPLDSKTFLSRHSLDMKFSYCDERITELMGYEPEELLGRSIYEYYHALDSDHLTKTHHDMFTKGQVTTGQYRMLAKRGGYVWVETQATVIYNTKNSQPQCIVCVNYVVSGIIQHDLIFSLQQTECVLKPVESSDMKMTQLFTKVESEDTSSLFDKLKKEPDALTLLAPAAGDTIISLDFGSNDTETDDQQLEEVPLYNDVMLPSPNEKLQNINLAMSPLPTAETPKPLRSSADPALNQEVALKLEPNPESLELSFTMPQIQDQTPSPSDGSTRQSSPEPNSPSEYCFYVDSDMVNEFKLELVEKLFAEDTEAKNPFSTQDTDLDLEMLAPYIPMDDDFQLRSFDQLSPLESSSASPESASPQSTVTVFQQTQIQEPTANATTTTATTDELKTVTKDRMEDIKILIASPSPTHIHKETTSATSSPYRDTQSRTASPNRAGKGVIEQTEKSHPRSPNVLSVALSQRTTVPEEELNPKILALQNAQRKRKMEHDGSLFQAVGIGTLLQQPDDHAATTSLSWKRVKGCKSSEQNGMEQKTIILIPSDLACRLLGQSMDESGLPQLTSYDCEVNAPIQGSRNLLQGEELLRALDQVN
Outline: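 After 24 h chemical exposure of reporter-transfected HepG2 cells, reporter cDNA was PCR-amplified, labelled by 6-FAM primer extension (2 min 95 C, 20 s 68 C, 10 min 72 C), HpaI-cut (2 h, 37 C) and analysed by CE.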

[8] = molecular target: Hepatocyte nuclear factor 6 (Homo sapiens) (UniProt Q9UBC0); assay: ATG_HNF6_CIS: Attagene CIS-FACTORIAL HepG2 Assay for human Hepatocyte Nuclear Factor 6 (HNF6) (AID 2282952); details: HepG2 Attagene cis-factorial HNF6 reporter transcription; actives raise or lower the signal
Chain of Hepatocyte nuclear factor 6 (Homo sapiens) (Q9UBC0 whole entry, looked up, the tested form may be a part): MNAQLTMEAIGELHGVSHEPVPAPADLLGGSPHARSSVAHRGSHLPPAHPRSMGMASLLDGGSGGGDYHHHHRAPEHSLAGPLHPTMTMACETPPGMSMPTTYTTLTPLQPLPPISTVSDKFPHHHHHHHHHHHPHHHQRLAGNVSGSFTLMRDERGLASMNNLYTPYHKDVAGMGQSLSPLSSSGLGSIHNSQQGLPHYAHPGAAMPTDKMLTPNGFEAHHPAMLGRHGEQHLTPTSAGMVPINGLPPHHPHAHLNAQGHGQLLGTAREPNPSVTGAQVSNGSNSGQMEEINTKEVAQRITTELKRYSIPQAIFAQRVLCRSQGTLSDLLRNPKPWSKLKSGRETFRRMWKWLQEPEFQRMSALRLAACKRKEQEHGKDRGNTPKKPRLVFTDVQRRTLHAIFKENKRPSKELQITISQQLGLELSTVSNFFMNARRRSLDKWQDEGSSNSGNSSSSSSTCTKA
Outline: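 First, HepG2 cells were transfected with the multiplexed cis reporter library and dosed with chemical for 24 h. Next, RNA was reverse-transcribed, PCR-amplified and fluorescently labelled. Finally, HpaI-digested fragments were read by capillary electrophoresis.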

[9] = ATG_MRE_CIS: Attagene CIS-FACTORIAL HepG2 Assay for human Metal Responsive Element (MRE) (AID 2282954); details: HepG2 MRE cis-reporter transcription, Attagene multiplex; actives raise or lower the signal
Outline: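 Cells were transfected with cis-promoter reporter transcription units, then dosed for 24 h. RNA was reverse-transcribed, amplified, fluorescently labelled and resolved by capillary electrophoresis, and activity was fitted in both directions relative to DMSO.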

[10] = ATG_PBREM_CIS: Attagene CIS-FACTORIAL HepG2 Assay for human Phenobarbital-responsive Enhancer Module (PBREM) (AID 2282955); details: HepG2 PBREM cis-reporter, Attagene multiplexed transcription; actives raise or lower the signal
Outline: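 Measures endogenous factor action on a phenobarbital-responsive enhancer module. HepG2 transiently carrying cis reporters, 24 h treatment, mRNA read-out by RT-PCR plus capillary electrophoresis.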

[11] = molecular target: Paired box protein Pax-6 (Homo sapiens) (UniProt P26367); assay: ATG_Pax6_CIS: Attagene CIS-FACTORIAL HepG2 Assay for human Paired Box 6 (PAX6) (AID 2282956); details: HepG2 CIS-FACTORIAL PAX6 reporter transcription, RNA readout; actives raise or lower the signal
Chain of Paired box protein Pax-6 (Homo sapiens) (P26367 whole entry, looked up): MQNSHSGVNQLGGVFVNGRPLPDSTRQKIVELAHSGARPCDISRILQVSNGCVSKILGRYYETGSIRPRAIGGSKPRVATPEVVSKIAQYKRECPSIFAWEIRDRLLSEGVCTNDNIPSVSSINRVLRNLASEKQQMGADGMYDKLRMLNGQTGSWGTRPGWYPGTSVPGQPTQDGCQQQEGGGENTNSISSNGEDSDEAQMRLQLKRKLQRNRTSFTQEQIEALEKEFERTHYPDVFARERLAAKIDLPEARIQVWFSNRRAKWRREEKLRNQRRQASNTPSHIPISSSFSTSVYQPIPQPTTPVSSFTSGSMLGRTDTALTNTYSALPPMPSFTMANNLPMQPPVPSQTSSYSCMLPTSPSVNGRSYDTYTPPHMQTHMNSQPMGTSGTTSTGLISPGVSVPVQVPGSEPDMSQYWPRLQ
Outline: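 DMSO-referenced bidirectional fits of reporter mRNA fluorescence; HepG2 with transient cis-promoter MRTUs, 24 h post-dose, RT-PCR plus capillary electrophoresis detection.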

[12] = ATG_PXRE_CIS: Attagene CIS-FACTORIAL HepG2 Assay for human Pregnane X Receptor Element (PXRE) (AID 2282957); details: HepG2 Attagene CIS-FACTORIAL PXRE reporter, mRNA; actives raise or lower the signal
Outline: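 After a 24 h chemical incubation, total RNA from transfected HepG2 cells was reverse-transcribed and reporter cDNA amplified, FAM-labeled, HpaI-digested and sized by capillary electrophoresis. DMSO served as baseline for bidirectional curve fitting.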

[13] = ATG_PPRE_CIS: Attagene CIS-FACTORIAL HepG2 Assay for human Peroxisome Proliferator-activated Response Element (PPRE) (AID 2282958); details: HepG2 PPRE cis-element reporter, Attagene transcription factor profiling; actives raise or lower the signal
Outline: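 PPRE activity in HepG2: transient cis-reporter transfection, 24 h compound incubation, reporter mRNA by RT-PCR and CE fluorescence; gain/loss fitted against DMSO.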

[14] = ATG_RORE_CIS: Attagene CIS-FACTORIAL HepG2 Assay for human RAR-related Orphan Receptor Element (RORE) (AID 2282959); details: HepG2 Attagene cis-factorial RORE reporter, mRNA; actives raise or lower the signal
Outline: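 A 24-hour exposure of transfected HepG2 hepatoma cells precedes RNA isolation and reporter RT-PCR. Labeled products are digested with HpaI and resolved by capillary electrophoresis, with gain or loss of signal scored relative to DMSO.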

[15] = ATG_Sox_CIS: Attagene CIS-FACTORIAL HepG2 Assay for human SRY-box transcription factor (SOX) (AID 2282960); details: HepG2 Attagene cis-factorial SOX reporter, mRNA; actives raise or lower the signal
Outline: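 HepG2, cis reporter units, 24 h exposure. Reporter mRNA: RT-PCR → FAM labelling → HpaI → CE fluorescence. Bidirectional fit vs DMSO.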

[16] = molecular target: Transcription factor Sp1 (Homo sapiens) (UniProt P08047); assay: ATG_Sp1_CIS: Attagene CIS-FACTORIAL HepG2 Assay for human Specificity Protein 1 (Sp1) (AID 2282961); details: HepG2 Sp1 cis-reporter transcription, actives raise or lower the signal
Chain of Transcription factor Sp1 (Homo sapiens) (P08047 whole entry, looked up, the tested form may be a part): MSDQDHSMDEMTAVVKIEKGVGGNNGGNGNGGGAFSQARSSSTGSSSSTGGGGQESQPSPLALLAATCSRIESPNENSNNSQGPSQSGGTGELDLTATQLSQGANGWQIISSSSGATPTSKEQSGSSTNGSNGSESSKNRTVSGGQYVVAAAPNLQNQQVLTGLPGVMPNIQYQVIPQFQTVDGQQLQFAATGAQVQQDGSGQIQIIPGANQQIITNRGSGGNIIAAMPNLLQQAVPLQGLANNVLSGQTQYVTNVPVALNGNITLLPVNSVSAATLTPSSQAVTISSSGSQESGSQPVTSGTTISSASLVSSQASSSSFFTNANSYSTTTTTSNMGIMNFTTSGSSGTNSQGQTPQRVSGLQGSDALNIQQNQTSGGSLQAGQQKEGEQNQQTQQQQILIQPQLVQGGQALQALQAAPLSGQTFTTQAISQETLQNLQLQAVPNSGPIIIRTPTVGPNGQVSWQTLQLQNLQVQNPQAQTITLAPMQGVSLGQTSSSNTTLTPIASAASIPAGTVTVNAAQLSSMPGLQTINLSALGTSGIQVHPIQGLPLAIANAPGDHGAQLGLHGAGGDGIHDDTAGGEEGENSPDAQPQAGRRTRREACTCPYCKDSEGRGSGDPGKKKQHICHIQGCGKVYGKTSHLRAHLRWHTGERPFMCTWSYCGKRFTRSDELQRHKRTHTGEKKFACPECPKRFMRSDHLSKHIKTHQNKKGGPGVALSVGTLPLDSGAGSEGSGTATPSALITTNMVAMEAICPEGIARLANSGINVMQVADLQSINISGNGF
Outline: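 Liver-derived HepG2 cells, cis-element reporter library, 24 h treatment; RNA isolated, cDNA amplified with reporter-specific primers, FAM-labeled fragments sized on capillary analyzer. DMSO baseline, bidirectional curve fit.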

[17] = ATG_SREBP_CIS: Attagene CIS-FACTORIAL HepG2 Assay for human Sterol Regulatory Element Binding (SREBP) (AID 2282962); details: HepG2 Attagene cis-factorial SREBP reporter, mRNA; actives raise or lower the signal
Outline: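 In this cis-format assay, HepG2 liver cells express reporters controlled by promoter elements responsive to native transcription factors. Exposure lasts 24 h; reporter mRNA fluorescence from capillary electrophoresis gives the signal, fitted bidirectionally against DMSO.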

[18] = molecular target: Signal transducer and activator of transcription 3 (Homo sapiens) (UniProt P40763); assay: ATG_STAT3_CIS: Attagene CIS-FACTORIAL HepG2 Assay for human Signal Transducer and Activator of Transcription 3 (STAT3) (AID 2282963); details: HepG2, Attagene cis-factorial STAT3 reporter transcription; actives raise or lower the signal
Chain of Signal transducer and activator of transcription 3 (Homo sapiens) (P40763 whole entry, looked up): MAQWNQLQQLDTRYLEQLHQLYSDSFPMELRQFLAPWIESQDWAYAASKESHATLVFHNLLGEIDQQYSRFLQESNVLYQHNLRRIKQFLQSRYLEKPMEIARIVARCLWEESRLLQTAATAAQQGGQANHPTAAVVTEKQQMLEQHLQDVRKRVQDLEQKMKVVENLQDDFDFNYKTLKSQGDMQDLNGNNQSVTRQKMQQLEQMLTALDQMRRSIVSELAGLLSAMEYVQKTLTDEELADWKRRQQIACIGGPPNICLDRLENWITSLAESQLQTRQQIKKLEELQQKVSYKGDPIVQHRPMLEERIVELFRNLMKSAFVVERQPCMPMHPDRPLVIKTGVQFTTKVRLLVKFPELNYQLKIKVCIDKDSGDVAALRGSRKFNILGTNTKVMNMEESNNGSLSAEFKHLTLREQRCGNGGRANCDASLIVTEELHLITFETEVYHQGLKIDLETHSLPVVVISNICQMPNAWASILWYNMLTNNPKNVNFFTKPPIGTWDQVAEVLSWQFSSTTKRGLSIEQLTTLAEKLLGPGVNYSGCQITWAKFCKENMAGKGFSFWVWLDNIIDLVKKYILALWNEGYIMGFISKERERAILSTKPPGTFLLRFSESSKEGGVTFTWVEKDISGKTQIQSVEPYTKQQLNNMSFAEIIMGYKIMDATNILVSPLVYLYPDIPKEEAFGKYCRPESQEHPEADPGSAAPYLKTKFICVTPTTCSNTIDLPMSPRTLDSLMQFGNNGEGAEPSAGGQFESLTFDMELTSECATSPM
Outline: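 HepG2, MRTU-transfected, 24 h dosing. RNA → RT → PCR → FAM label → HpaI → CE. Bidirectional fit vs DMSO.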

[19] = ATG_TA_CIS: Attagene CIS-FACTORIAL HepG2 Assay for human TA Basal Promoter (AID 2282964); details: HepG2 Attagene CIS-factorial TA basal promoter reporter; actives raise or lower the signal
Outline: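 Multiplexed mRNA reporter assay, HepG2, 24 h. Reporter cDNA amplified, 6-FAM primer-extended, HpaI-cut, CE-sized; DMSO = negative control and baseline.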

[20] = molecular target: Heat shock factor protein 1 (Homo sapiens) (UniProt Q00613); assay: ATG_HSE_CIS: Attagene CIS-FACTORIAL HepG2 Assay for human Heat Shock Transcription Factor 1 (HSE) (AID 2282953); details: HepG2 HSE cis-reporter, Attagene RNA transcription; actives raise or lower the signal
Chain of Heat shock factor protein 1 (Homo sapiens) (Q00613 whole entry, looked up): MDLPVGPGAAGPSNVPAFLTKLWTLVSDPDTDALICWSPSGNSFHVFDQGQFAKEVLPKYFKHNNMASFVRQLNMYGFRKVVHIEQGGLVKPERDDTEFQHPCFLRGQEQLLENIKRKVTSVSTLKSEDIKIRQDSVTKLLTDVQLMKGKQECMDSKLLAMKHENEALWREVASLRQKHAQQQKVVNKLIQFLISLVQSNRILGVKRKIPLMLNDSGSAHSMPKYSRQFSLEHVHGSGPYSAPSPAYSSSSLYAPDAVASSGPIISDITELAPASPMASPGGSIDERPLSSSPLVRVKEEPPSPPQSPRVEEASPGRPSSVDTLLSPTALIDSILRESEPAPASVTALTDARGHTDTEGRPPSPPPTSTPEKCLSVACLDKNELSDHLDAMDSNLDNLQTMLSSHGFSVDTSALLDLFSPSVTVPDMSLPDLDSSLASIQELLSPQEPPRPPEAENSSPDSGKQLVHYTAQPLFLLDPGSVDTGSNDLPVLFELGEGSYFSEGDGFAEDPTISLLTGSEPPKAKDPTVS
Outline: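 After a 24 h incubation with test chemical, transfected HepG2 cells were harvested for RNA; reporter transcripts were measured by RT-PCR and capillary electrophoresis. Values reflect gain or loss of signal relative to DMSO.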

Measured: AC50

O=C(O)CCC(F)(F)C(F)(F)C(F)(F)C(F)(F)C(F)(F)C(F)(F)C(F)(F)F
active: [4] 150 µM | [13] 64.4 µM
not listed: [20]
inactive: all other assays above

CCN(CCO)S(=O)(=O)C(F)(F)C(F)(F)C(F)(F)C(F)(F)C(F)(F)C(F)(F)C(F)(F)C(F)(F)F
not listed: [7] | [10] | [12] | [16] | [17]
inactive: all other assays above

O=C(O)C(F)(F)OC(F)(F)C(F)(F)OC(F)(F)C(F)(F)OC(F)(F)F
active: [20] 104 µM | [13] 36.4 µM
not listed: [10] | [12]
inactive: all other assays above

Cc1ccc2c(c1)OCC(=O)CO2
active: [12] 77 µM
not listed: [20]
inactive: all other assays above

Cc1cnccn1
not listed: [12] | [16] | [20]
inactive: all other assays above

Cc1cc(O)c(C(C)(C)C)cc1C(C)(C)C
active: [2] 2.87 µM | [4] 17.2 µM | [9] 18 µM | [12] 2.92 µM | [17] 8.33 µM
not listed: [10] | [16] | [20]
inactive: all other assays above

N#Cc1ccccc1O
not listed: [7]
inactive: all other assays above

O=S(=O)(O)CCC(F)(F)C(F)(F)C(F)(F)C(F)(F)C(F)(F)C(F)(F)C(F)(F)C(F)(F)F
active: [2] 39.9 µM
not listed: [20]
inactive: all other assays above

O=C1c2c(O)ccc(Nc3ccc(CCO)cc3)c2C(=O)c2c([N+](=O)[O-])ccc(O)c21
active: [10] 38.6 µM | [13] 24.1 µM | [14] 4.01 µM
not listed: [7] | [12]
inactive: all other assays above

C=CC(=O)OCCC(F)(F)C(F)(F)C(F)(F)C(F)(F)F
active: [12] 43.8 µM
not listed: [16] | [20]
inactive: all other assays above

Cc1ccc(O)c(-n2nc3ccccc3n2)c1
active: [12] 12.2 µM | [13] 13.5 µM
not listed: [7] | [16]
inactive: all other assays above

CC(C)(C)c1cc(Cc2cc(C(C)(C)C)c(O)c(C(C)(C)C)c2)cc(C(C)(C)C)c1O
active: [12] 0.513 µM
not listed: [7] | [10] | [17]
inactive: all other assays above

CNS(=O)(=O)C(F)(F)C(F)(F)C(F)(F)C(F)(F)C(F)(F)C(F)(F)C(F)(F)C(F)(F)F
active: [7] 24.4 µM
not listed: [10] | [12] | [17]
inactive: all other assays above

Cc1ccc(S(=O)(=O)C(I)I)cc1
active: [1] 6.16 µM | [2] 42.7 µM | [3] 3.45 µM | [4] 4.8 µM | [8] 33.4 µM | [20] 10.4 µM | [9] 8.81 µM | [11] 14.9 µM | [12] 8.89 µM | [13] 62.5 µM | [16] 9.07 µM | [17] 4.34 µM | [18] 7.8 µM
inactive: [5] | [6] | [10] | [14] | [15] | [19]

CCCCCCCCCCCC(=O)Cl
active: [13] 49.9 µM
not listed: [10] | [12] | [17]
inactive: all other assays above
